The source made the active and inactive calls.

Assay [1] concerns Plasmodium falciparum Sir2 (PF13_0152, Sir2A). Nature of the assay: Plasmodium falciparum Sir2A binding compounds – biochemical, small-molecule microarray, 635 nm fluorescence, primary screen (AID 1098).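 Further: score merges spot fluorescence intensity with its signal-to-noise ratio.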 The conditions noted are these: fluorescence 635 nm, higher = more signal.
The nature of assay [2]: probe aDKK1 binding to arrayed compounds – biochemical, biotinylated probe, 635/667 nm fluorescence, primary screen (AID 1099).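 Further: score merges 667nm spot fluorescence with signal to noise across triplicate slides.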 The conditions noted are these: small-molecule microarray, higher = more signal.
Assay [3] can be described thus: probe aCHRDL2 binding to arrayed compounds – biochemical, biotinylated probe, 635/667 nm fluorescence, primary screen (AID 1100). The conditions noted are these: small-molecule microarray, higher = more signal.
Assay [4] is described as follows: change in splice reporter luminescence, either direction, cell-based, HEK293, spliceosome inhibition project, primary screen (AID 1101).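 Further: HEK293 cells carrying a splicing-competent luciferase reporter gene; test concentration not given here.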 The settings on record: HEK293 splicing luciferase reporter, 24 h, higher = more signal, called active from +8 up or from −8 down.
The target of assay [5] is Fibroblast growth factor 10 (Homo sapiens) (UniProt O15520). The assay is described as follows: compounds binding fibroblast growth factor 10 – biochemical, small-molecule microarray, 635 nm fluorescence, primary screen (AID 1102). The settings on record: FGF10 binding, fluorescence 635 nm, higher = more signal.
Assay [6] has as its system glycogen synthase kinase-3 (GSK3A per assay name; protocol says GSK3B). The assay is described as follows: compounds binding glycogen synthase kinase-3 – biochemical, small-molecule microarray, 635 nm fluorescence, GSK3A, primary screen (AID 1103). Further: the record names both GSK3A and GSK3B. The conditions noted are these: fluorescence 635 nm, higher = more signal.
The target of assay [7] is Epidermal growth factor receptor (Homo sapiens) (UniProt P00533). Nature of the assay: compounds binding epidermal growth factor receptor – biochemical, small-molecule microarray, 635 nm fluorescence, primary screen (AID 1104).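 Further: score merges 667 nm emission intensity with spot signal to noise over triplicate slides.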 The settings on record: EGFR binding, higher = more signal.
Assay [8] addresses Follistatin-related protein 3 (Homo sapiens) (UniProt O95633). The assay is described as follows: compounds binding follistatin-related protein 3 – biochemical, small-molecule microarray, 635 nm fluorescence, primary screen (AID 1105).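 Further: score merges emission near 667 nm and signal to noise per printed spot across three slides.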 The settings on record: FSTL3 binding, higher = more signal.
Assay [9] deals with Dickkopf-related protein 1 (Homo sapiens) (UniProt O94907). The assay is described as follows: small molecules binding DKK1 protein – biochemical, small-molecule microarray, 635 nm fluorescence scan, primary screen (AID 1106).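 Further: score merges emission near 667 nm with signal to noise over three replicate slides.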 The conditions noted are these: higher = more signal.
Assay [10] concerns Inhibin beta A chain (activin A). The assay is described as follows: small molecules binding activin A – biochemical, small-molecule microarray, 635 nm fluorescence scan, primary screen (AID 1107).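 Further: mouse activin A protein probed at 4.33 µg/mL on printed slides; score merges bound-protein fluorescence near 667 nm with spot signal-to-noise.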 The settings on record: INHBA, higher = more signal.
The test system of assay [11] is Human papillomavirus type 1a protein E7 (residues 44-93). The assay is described as follows: small molecules binding HPV E7 44-93 – biochemical, small-molecule microarray, residues 44-93, 635 nm fluorescence, primary screen (AID 1108).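 Further: E7 fragment applied at 1 µg/mL in TBST for 1 h at 4 C; score combines spot fluorescence with its signal to noise ratio.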 The conditions noted are these: fluorescence 635 nm, higher = more signal.
Assay [12] can be described thus: hepatitis C replication reporter changes, two-sided – Huh7 cells, luciferase reporter, HCV replication inhibitor project, primary screen (AID 1109).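 Further: huh7 hepatoma cells harbouring a luciferase neomycin HCV replicon reporter; luciferase luminescence as measure of HCV replicon replication; test concentration not given here.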 The settings on record: Huh7 HCV replicon luciferase reporter, 48 h; higher = more signal.
For assay [13], the target named is Left-right determination factor 2 (Homo sapiens) (UniProt O00292). The assay is described as follows: small molecules binding LEFTY2 protein – biochemical, small-molecule microarray, 635 nm fluorescence scan, primary screen (AID 1110). The conditions noted are these: higher = more signal.
The target of assay [14] is Calmodulin-1 (Homo sapiens) (UniProt P0DP23). The assay is described as follows: small molecules binding calmodulin-1 with EGTA – biochemical, small-molecule microarray, Cy5-labelled CALM1, profiling panel (AID 1111).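 Further: labelled calmodulin applied in Tris saline Tween buffer holding calcium plus EGTA and DTT.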 The settings on record: Cy5-CALM1 binding fluorescence, higher = more signal.
For assay [15] the target is unchanged. The assay is described as follows: small molecules binding Ca-loaded calmodulin-1 – biochemical, small-molecule microarray, Cy5-labelled CALM1, plus calcium, artefact control for SMM control-protein annotation, profiling panel (AID 1112).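 Further: score merges spot fluorescence with signal to noise from triplicate slides.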 The settings on record: Cy5-CALM1 binding fluorescence, higher = more signal.
A short description of assay [16]: probe aWnt5a binding to arrayed compounds – biochemical, biotinylated probe, 635/667 nm fluorescence, primary screen (AID 1113).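 Further: score merges 667 nm fluorescence intensity with signal-to-noise per printed feature.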 The conditions noted are these: small-molecule microarray, higher = more signal.
Assay [17] is described as follows: probe aShh binding to arrayed compounds – biochemical, biotinylated probe, 635/667 nm fluorescence, primary screen (AID 1114).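 Further: probe is biotin-labelled aShh protein from a stem cell growth factor screen; measures binding of labelled protein to compounds printed on the slide; score merges feature fluorescence at 667 nm with signal-to-noise.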 The conditions noted are these: small-molecule microarray, higher = more signal.
A short description of assay [18]: probe aNog binding to arrayed compounds – biochemical, biotinylated probe, 635/667 nm fluorescence, primary screen (AID 1115).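 Further: probe is biotinylated aNog protein used at 0.15 µg/mL for 1 h at 4 C; z-score combines 667 nm fluorescence of each spot with its signal to noise.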 The conditions noted are these: small-molecule microarray, higher = more signal.
The target of assay [19] is Torsin-1A-interacting protein 1 (Homo sapiens) (UniProt Q5JTV8). Nature of the assay: compound microarray binding of lysate hLAP1 – cell lysate, small-molecule microarray, COS7 lysate, 635/667 nm fluorescence, primary screen (AID 1116). The settings on record: 635 nm fluorescence, higher = more signal.
The target of assay [20] is Alpha-bungarotoxin (Bungarus multicinctus) (UniProt P60615). The assay is described as follows: compounds binding labelled alpha-BTX control protein – biochemical, small-molecule microarray, Alexa647 label, 635/667 nm fluorescence, artefact control for SMM control protein annotation, profiling panel (AID 1117). The conditions noted are these: alpha-BTX-A647 binding fluorescence, higher = more signal.
Alpha-bungarotoxin (Bungarus multicinctus), sequence (P60615 whole entry, looked up): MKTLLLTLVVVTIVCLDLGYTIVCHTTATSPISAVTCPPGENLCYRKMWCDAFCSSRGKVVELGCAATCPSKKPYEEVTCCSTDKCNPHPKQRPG

Follistatin-related protein 3 (Homo sapiens), sequence (O95633 whole entry, looked up): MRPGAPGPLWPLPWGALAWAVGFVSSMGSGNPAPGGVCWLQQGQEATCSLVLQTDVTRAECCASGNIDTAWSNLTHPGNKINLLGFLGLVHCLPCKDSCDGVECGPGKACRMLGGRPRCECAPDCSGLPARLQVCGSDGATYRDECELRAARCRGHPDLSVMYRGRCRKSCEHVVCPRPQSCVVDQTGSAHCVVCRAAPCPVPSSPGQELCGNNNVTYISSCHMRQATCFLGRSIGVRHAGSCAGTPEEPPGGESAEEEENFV
Fibroblast growth factor 10 (Homo sapiens), sequence (O15520 whole entry, looked up): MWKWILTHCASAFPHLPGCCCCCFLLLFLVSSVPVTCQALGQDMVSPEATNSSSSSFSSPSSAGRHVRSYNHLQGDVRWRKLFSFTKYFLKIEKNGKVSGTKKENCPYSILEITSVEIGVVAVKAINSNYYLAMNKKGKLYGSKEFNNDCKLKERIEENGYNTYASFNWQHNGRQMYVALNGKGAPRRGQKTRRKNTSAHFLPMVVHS
Torsin-1A-interacting protein 1 (Homo sapiens), sequence (Q5JTV8 whole entry, looked up): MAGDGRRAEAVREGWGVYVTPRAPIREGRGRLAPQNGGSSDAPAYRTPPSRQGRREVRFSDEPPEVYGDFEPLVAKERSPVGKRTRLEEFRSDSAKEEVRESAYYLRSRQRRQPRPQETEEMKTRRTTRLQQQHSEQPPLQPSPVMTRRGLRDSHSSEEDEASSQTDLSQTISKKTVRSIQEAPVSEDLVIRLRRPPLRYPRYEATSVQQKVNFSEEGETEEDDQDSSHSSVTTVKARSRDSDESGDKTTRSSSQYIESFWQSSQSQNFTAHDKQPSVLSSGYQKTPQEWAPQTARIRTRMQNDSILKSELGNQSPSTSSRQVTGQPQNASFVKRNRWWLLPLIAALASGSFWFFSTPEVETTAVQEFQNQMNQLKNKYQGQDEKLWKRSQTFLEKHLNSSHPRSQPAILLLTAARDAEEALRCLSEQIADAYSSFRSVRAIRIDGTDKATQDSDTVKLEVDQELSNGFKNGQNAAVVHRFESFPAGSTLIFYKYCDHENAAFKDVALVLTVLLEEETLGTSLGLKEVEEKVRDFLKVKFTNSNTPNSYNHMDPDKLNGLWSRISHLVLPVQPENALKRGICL
Epidermal growth factor receptor (Homo sapiens), sequence (P00533 whole entry, looked up): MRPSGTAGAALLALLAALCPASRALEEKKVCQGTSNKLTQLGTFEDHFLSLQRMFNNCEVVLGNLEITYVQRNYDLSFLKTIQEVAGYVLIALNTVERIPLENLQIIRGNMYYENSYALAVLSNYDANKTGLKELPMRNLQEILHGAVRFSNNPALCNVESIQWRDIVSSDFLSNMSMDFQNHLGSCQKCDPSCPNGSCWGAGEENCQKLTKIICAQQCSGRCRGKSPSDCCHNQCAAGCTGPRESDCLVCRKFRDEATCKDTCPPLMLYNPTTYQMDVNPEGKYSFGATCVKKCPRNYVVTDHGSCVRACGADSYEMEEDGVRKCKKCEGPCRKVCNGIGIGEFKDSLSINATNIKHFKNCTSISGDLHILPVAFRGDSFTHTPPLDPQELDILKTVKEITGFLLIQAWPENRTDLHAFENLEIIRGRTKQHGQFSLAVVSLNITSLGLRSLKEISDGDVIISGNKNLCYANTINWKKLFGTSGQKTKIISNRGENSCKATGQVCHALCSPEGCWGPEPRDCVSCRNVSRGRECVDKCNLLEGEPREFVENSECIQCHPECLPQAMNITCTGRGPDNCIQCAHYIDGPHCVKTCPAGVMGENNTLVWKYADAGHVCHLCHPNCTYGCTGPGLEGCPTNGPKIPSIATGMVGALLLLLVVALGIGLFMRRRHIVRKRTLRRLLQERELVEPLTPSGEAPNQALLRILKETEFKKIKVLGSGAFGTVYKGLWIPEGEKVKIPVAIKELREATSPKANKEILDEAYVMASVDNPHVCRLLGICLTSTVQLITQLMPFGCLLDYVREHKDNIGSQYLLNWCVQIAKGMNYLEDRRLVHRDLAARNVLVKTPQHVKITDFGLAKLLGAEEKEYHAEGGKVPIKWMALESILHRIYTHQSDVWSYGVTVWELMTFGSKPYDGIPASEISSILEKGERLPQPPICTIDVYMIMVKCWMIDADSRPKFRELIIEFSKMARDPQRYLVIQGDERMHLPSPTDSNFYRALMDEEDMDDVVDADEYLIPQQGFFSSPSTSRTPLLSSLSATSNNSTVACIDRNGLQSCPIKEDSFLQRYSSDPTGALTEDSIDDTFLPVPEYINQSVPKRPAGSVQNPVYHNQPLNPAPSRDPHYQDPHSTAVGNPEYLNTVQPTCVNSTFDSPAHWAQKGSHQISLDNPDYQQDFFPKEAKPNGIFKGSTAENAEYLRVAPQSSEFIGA
Dickkopf-related protein 1 (Homo sapiens), sequence (O94907 whole entry, looked up): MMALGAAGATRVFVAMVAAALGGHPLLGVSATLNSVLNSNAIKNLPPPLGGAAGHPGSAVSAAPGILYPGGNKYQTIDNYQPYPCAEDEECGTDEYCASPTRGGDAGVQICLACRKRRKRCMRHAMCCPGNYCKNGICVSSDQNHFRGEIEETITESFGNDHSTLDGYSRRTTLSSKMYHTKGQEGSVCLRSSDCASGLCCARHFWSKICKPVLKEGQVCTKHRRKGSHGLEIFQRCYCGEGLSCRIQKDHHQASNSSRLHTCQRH
Left-right determination factor 2 (Homo sapiens), sequence (O00292 whole entry, looked up): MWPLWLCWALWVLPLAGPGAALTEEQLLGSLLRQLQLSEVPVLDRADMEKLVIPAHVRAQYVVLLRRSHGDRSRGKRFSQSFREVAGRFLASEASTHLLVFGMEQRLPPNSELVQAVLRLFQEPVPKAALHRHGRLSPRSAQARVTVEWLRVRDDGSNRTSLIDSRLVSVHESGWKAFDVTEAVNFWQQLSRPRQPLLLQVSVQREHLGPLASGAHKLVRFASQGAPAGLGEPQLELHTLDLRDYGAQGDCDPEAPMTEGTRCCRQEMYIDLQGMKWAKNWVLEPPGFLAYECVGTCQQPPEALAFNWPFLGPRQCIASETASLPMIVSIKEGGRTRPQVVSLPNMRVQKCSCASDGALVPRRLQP

`C[N+](C)(C)CCCC[C@@H]1NC(=O)[C@@H]2C[C@H](C(=O)O)[C@H](c3ccc(O)cc3)N2C1=O`: the composite z-score was -0.72 in [1]; 0.0476 in assay [2]; 0.937 in [3]; -1.57 in assay [5]; -1.32 in assay [6]; -1.04 in [7]. The composite z-score in [8] was 0.0994; in [9] it was -0.0081; in assay [10], 0.614; in [11], -3.49; in assay [13], -0.566; in assay [14], -0.0386. The composite z-score in assay [15] is 0.305; in assay [16] it was -0.197; in [17], -0.141; in assay [18], -0.359; in assay [19] it was 0.136; in [20] it was 0.0213. In addition, the z-score in [4] is 0.116 (inactive); in assay [12], 0.964.

Turning to `C=C(COC)/C(=C/C[C@@H](OC(=O)c1ccncc1)c1ccc(CO)o1)c1cnc2ccccc2c1`, the composite z-score was 1.06 in assay [1]; -0.182 in assay [2]; -0.386 in assay [3]; 1.59 in [5]; 1.35 in assay [6]; 1.59 in assay [7]. In addition, the composite z-score was 1.57 in assay [8]; 1.2 in assay [9]; 1.87 in assay [10]; 1.42 in [11]; 1.03 in assay [13]; 0.274 in assay [14]. The composite z-score in assay [15] was -0.851; in [16], 0.0037; in [17], 0.365; in assay [18], 0.557; in assay [19] it was 1.83; in assay [20], 2.65. In addition, the z-score was 0.773 (inactive) in assay [4] and -0.632 in assay [12].

For `COCCOC(=O)N1C(=O)[C@@]2(c3cc(C#Cc4ccc(OC)cc4)ccc31)[C@H](C(=O)N1CCN(c3ncccn3)CC1)[C@H]1C(=O)O[C@H](c3ccccc3)[C@H](c3ccccc3)N1[C@@H]2c1ccccc1OCCO`, the composite z-score in [1] is 0.625; in [2], -0.0221; in assay [3] it was 0.221; in assay [5], 0.343; in assay [6], -0.142; in assay [7], 0.139. Also, the composite z-score is -0.181 in assay [8]; -0.163 in [9]; 0.443 in assay [10]; 1.23 in assay [11]; 0.0641 in [13]; 0.551 in [14]. The composite z-score in assay [15] was 0.858; in assay [16] it was -0.131; in [17], -0.0011; in [18] it was 0.187; in assay [19], 0.931; in assay [20] it was 1. Also, the z-score was -0.562 (inactive) in assay [4] and -0.509 in [12].

With `C=C(/C=C/CNS(=O)(=O)c1ccc(C)cc1)[C@H](O)[C@H]1CCCN1S(=O)(=O)c1ccccc1[N+](=O)[O-]`, the composite z-score in assay [1] was 0.61; in assay [2], 0.0684; in assay [3] it was 0.0163; in assay [5] it was 0.582; in assay [6], 0.139; in assay [7] it was 0.669. For the same compound, the composite z-score was 0.998 in assay [8]; 0.727 in assay [9]; 0.809 in [10]; -0.197 in assay [11]; 0.77 in assay [13]; -0.115 in assay [14]. Further, the composite z-score in assay [15] is -0.795; in assay [16] it was -0.119; in [17] it was -0.138; in assay [18] it was -0.272; in assay [19], 0.581; in assay [20], 0.616. Further, the z-score in assay [4] was -0.112 (inactive); in assay [12], -2.48.

As to `CC(C)(C)OC(=O)CC[C@]1(C(=O)NCCN2CCOCC2)N=C(c2ccc(OCCCO)cc2)O[C@H]1c1ccccc1`, the composite z-score in assay [1] is 1; in [2], 0.214; in [3], 0.93; in assay [5], -0.426; in [6] it was -1.04; in [7] it was -0.174. The composite z-score was -0.713 in assay [8]; -1.02 in assay [9]; 0.992 in [10]; 1.18 in [11]; -0.103 in assay [13]; 1.78 in assay [14]. The composite z-score is 0.598 in assay [15]; -0.0203 in assay [16]; -0.153 in [17]; 0.593 in [18]; -0.299 in assay [19]; 1.57 in assay [20]. Further, the figures for the z-score in [4] and in [12] were 0.66 (inactive) and 0.0186, respectively.

These data come from PubChem BioAssay.
